Measured values as given in PubChem BioAssay (NCI).
Where “and” joins values, the source holds several entries; their conditions need not be identical. Identical values can stand only once. Compounds without any hit were thinned out: in the full panel of roughly 83,000, 20% have a hit.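 Negative percent growth values reflect cell death: -40 means 40% of the cells present at the start died, and -100 means all died.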 Values without a mark were called inactive. Calls of active or inactive are those of the source. Rule for the calls: active = growth percent below 10; inactive = the rest.

Tested on: MDA-MB-468 breast
Experiment: NCI-60 one-dose screen, 48 h (100 = growth as untreated, 0 = no growth, -100 = all killed)
Conditions: 10 µM unless noted

Compound | growth
C#CCN(CCCOc1ccc(Cl)cc1Cl)CCCSC(=O)CCCCCN1/C(=C\C=C2/CCCC(/C=C/C3=[N+](CCCCCC(=O)[O-])c4ccccc4C3(C)C)=C2Cl)C(C)(C)c2ccccc21 | 12.8%
COc1nc(N)nc(-n2c(-c3ccc(C)cc3)nc3ccccc32)c1NCc1ccc(C)cc1 | 98.6%
CCOc1ccc(-n2cc(-c3ccc(N(C)C)cc3)[n+]3c2CCCCC3)cc1 | -17.4% (active)
CN(C)c1ccc(N=Nc2cccc3ccccc23)cc1 | -26.6% (active)
Cc1cc(N2CCCCC2)nc(N(CCNc2ccnc3cc(Cl)ccc23)Cc2ccco2)n1 | -0.362% (active)
N#Cc1cccc(OCc2nc(N)nc(N)c2-c2ccc(Cl)c(Cl)c2)c1 | 19.3%
CCOC(=O)/C(C#N)=C(/CC)OCC | 113%
C=C(C)C(=O)O[C@H]1C[C@@]2(C)OC(=CC2=O)/C(CO)=C\[C@H]2OC(=O)C(=C)[C@H]12 | -34% (active)
C=C(C)[C@@H]1CC[C@]2(C(=O)O)CC[C@]3(C)[C@H](CC[C@@H]4[C@@]5(C)C[C@@H](Cc6cn(CCO[C@@H]7O[C@H](COC(C)=O)[C@H](OC(C)=O)[C@H](OC(C)=O)[C@H]7OC(C)=O)nn6)[C@H](O)C(C)(C)[C@@H]5CC[C@]43C)[C@@H]12 | 64.4%
c1ccc2c(-c3nccs3)c[nH]c2c1 | 91.3%
Cc1csc(N/N=C/c2ccncc2)n1 | 107%
O=C1[C@H]2Cc3c([nH]c4ccccc34)[C@H](c3ccc(Cl)cc3)N2C(=O)CN1C1CCN(CC2CCCCC2)CC1 | 62.7%
O=Cc1[nH]c(Sc2ccccc2)c2ccccc12 | 47.7%
O=C1Nc2ccc(F)cc2C12Nc1cc(Cl)ccc1S2 (configuration not stated) | 107%
CCOC(=O)c1c(NCC(=O)Nc2ccc(Br)cc2)sc2c1CCCC2 | 7.05% (active)
CCN1CCN(CCOc2ccc(CNc3ccc4nc(CCC5CCCCC5)[nH]c4c3)cc2)CC1 | 35%
O=C(Cn1cc(CSc2nc3ccccc3o2)nn1)Nc1ccc(F)cc1F | 104%
CC(C)CCN(CCC(C)C)CC(=O)Nc1ccc(S(=O)(=O)c2ccc(NC(=O)CN(CCC(C)C)CCC(C)C)cc2)cc1 | 46.5%
CCN1CCN(c2ccc(NC(=O)Nc3nc4ccc(-c5ccccc5OC)cc4s3)cc2)CC1 | -76.7% (active)
O=C1NCC(=O)N(Cc2ccco2)[C@H]1Cc1ccccc1 | 114%
COc1ccc(CN2c3ccccc3Sc3ccccc32)cc1F | -0.673% (active)
CN1CCN(CCCNc2nccc(-c3c(-c4ccc(F)c(O)c4)nc4sccn34)n2)S1(=O)=O | 92.9%
CCCN(CCC)CCCNC(=O)c1cc2c(-c3ccc(OC)c(OC)c3)nn(C)c2s1 | 39%
Cc1cc(C)on1 | 98.5%
COc1cc(CN2CCO[C@H](COc3cccc(F)c3)C2)ccc1Cl | 11.4%
COC(=O)/C(CCC=C(C)C)=C1\[C@@H](OC(C)=O)C[C@@]2(C)[C@H]1C[C@@H](O)[C@H]1[C@@]3(C)CC[C@H](NCCCNCCCCNCCCN)[C@@H](C)[C@@H]3CC[C@@]12C | 78.5%

Compound | growth
CCc1c(C)c2cc3c(c(C)c2oc1=O)OCC(=O)N3 | 69.4%
COc1ccc(C2CC(c3ccc(OC)c(OC)c3)=NN2C(=O)c2cc(OC)c(OC)c(OC)c2)cc1 (configuration not stated) | -32.5% (active)
Brc1ccc2[nH]cc(-c3nn4cc(-c5nccs5)nc4s3)c2c1 | 51.2%
O=C(CN1CCN(c2cccc(Cl)c2)CC1)N1CCN(c2nnc(-c3ccc(Cl)cc3)c(-c3ccc(Cl)cc3)n2)CC1 | 97.5%
Cn1c2ccccc2c2c3[nH]c(=O)[nH]c(=O)c3c3c4ccccc4n(C)c3c21 | 32.4%
FC(F)(F)c1ccc(-c2cnc(Cl)nc2N2CCC3(CC2)OCCO3)cc1 | 103%
Cc1nn(-c2cc(NC3CCC(O)CC3)c3c(=O)[nH]c(CCC(F)(F)F)cc3c2)c2c1C(=O)CC(C)(C)C2 (configuration not stated) | 5.19% (active)
Cc1noc(C)c1-c1cc(O)cc(C(O)c2ccccc2)c1 (configuration not stated) | 24.9%
COc1ccccc1N1CCN(C(=O)c2ccc3nc(NC(=O)c4ccc(NCCc5ccccc5)c([N+](=O)[O-])c4)sc3c2)CC1 | 99.1%
CCc1ccc(-c2ccc(-n3nc(C)c4c(N)nc(Cc5ccccc5)nc43)cc2)cc1 | 38.9%
Cc1ccc(NC(=O)Nc2ccc(Nc3ncnc4sc5c(c34)CCOC5)cc2)cc1Cl | 102%
COc1cc(C2C(C(=O)c3cccs3)=C(O)C(=O)N2CCN2CCOCC2)cc(OC)c1OC (configuration not stated) | 101%
NCCCOc1cc(Cl)ccc1NC(=O)c1cc2ccccc2cc1OCCCN | -85.3% (active)
COC(=O)[C@]12CC[C@@H](C)[C@H](C)[C@@H]1C1=CC(=O)[C@@H]3[C@@]4(C)C[C@@H](O)[C@H](O)[C@@]5(C)COC(=C45)C[C@@]3(C)[C@]1(C)CC2 | 44.2%
Fc1ccc(-c2nnc(N3CCOCC3)c3ccccc23)cc1 | 98.8%
ClCc1c(Cl)c(Cl)c(Cl)c(CCl)c1Cl | -74% (active)
CC1=C(C(=O)OCc2ccccc2)C(c2ccc3c(c2)OCO3)n2c(nc3ccccc32)N1 (configuration not stated) | 15.8%
CC(C)(C)c1cc(-n2c(-c3ccc(Cl)cc3)nc3cc(C(=O)Nc4ccc(Cl)cc4)ccc32)n[nH]1 | 51.7%
COC(=O)c1c2c(c(C)[n+]([O-])c1C)C(=O)C=C(NCc1cccc(OC)c1)C2=O | -67.8% (active)
Cc1ccc(-c2nc(C#N)c(S(=O)(=O)N(C)CCO)o2)cc1 | 46.1%
CCCCc1nc(/C=N/Nc2nc(Nc3ccccc3)nc(Nc3ccc(S(N)(=O)=O)cc3)n2)c(Cl)[nH]1 | -12.5% (active)
CCN1C(=O)N(CC)C2C1NN=c1s/c(=C\c3ccc(OC)cc3)c(=O)n12 (configuration not stated) | -0.192% (active)
CON=C1C[C@]2(C[C@@H]3C[C@@H](C/C=C(\C)C[C@@H](C)/C=C/C=C4\CO[C@@H]5[C@H](O)C(C)=C[C@@H](C(=O)O3)[C@]45O)O2)O[C@H](/C(C)=C/C(C)C)[C@H]1C | 49%
CCOC(=O)c1sc(NS(=O)(=O)c2ccccc2)nc1C | 106%
O=[N+]([O-])c1ccc(-c2nnc(SCc3ccc(O)c4ncccc34)o2)cc1 | 16.2%
S=C(NCCNC(=S)[S][Sn]([c]1ccccc1)([c]1ccccc1)[c]1ccccc1)[S][Sn]([c]1ccccc1)([c]1ccccc1)[c]1ccccc1 | -97.9% (active)

Compound | growth
O=C(CCc1ccccc1)N1CCN(C(=O)CCc2ccccc2)CC1 | 111%
Cn1ncc2c(Nc3ccccc3Cl)nc(Cl)nc21 | 97.1%
CON1CCC[C@]2(C)[C@H]3CC[C@@H]4[C@H]5[C@@H](O)C(C)(C)CC[C@]5(CO)CC[C@@]4(C)[C@]3(C)CC[C@H]2C1(C)C | 114%
CCOC(=O)c1cn2ncnc(Oc3ccc(NC(=O)NCCN(CC)CC)c(Cl)c3)c2c1C | 52.8%
CCOC(=O)c1noc2c1CCc1cn(Cc3cc(OC)cc(OC)c3)cc1-2 | 108%
CC(=O)OC[C@]12CCC(C)(C)C[C@H]1[C@@]1(O)[C@H](O)C[C@@H]3[C@@]4(C)CCCNC(C)(C)[C@@H]4CC[C@@]3(C)[C@]1(C)CC2 | 115%
O=[N+]([O-])c1ccc(NC2CCCCC2)nc1 | 110% and 99.8%
Cc1ccc(NCCN2CCCCC2)c2c(=O)c3ccccc3sc12 | 11.1%
COc1ccc(C(=O)c2ccccc2CN2C(=O)c3ccccc3C2=O)cc1 | 115%
COC(=O)/C(CCC=C(C)C)=C1\[C@@H](OC(C)=O)C[C@@]2(C)[C@H]1CC(=O)[C@H]1[C@@]3(C)CC[C@H](NCc4ccccc4)[C@@H](C)[C@@H]3CC[C@@]12C | 87.2%
COc1ccc(-c2nnc(COc3ccc(NC(=O)Nc4ccccc4)cc3F)o2)cc1 | 86.9%
CC(C)(C#N)N1CCN(c2ccccc2Cl)CC1 | 103%
COc1cccc(NC(=O)c2c(-c3ccccc3)c(-c3ccccc3)n[nH]c2=O)c1 | 92.4%
Cc1ccc(-c2nc3nc(-c4ccccc4)nc(N4CCCN(S(C)(=O)=O)CC4)c3o2)cc1 | 121%
COc1cc(Cc2cc(-c3ccccc3)n[nH]c2=O)cc(OC)c1OC | 29%
CC(C)(C)c1cc(C=Nc2cccc(C(F)(F)F)c2)c(O)c(C(C)(C)C)c1 | 95.8%
O=S(=O)(O)c1cccc2cccnc12 | 100%
C=CCn1c(SCC(=O)Nc2ccc(C(=O)/C=C/c3ccc(Cl)cc3)cc2)nnc1-c1ccc(Br)cc1 | 79.1%
CC/C=C\C[C@H](O)C/C=C1/C(=O)C=C[C@@H]1C/C=C\CCCCO | 16.5%
Cc1cc(C(c2ccccc2)c2ccccc2)ccc1NS(=O)(=O)c1ccccc1 | 111%
Clc1ccc(Nc2nc(Nc3ccccc3)nc(Nc3ccc(-c4cc(-c5ccc(Cl)cc5)on4)cc3)n2)cc1 | 93.4%
Cc1ccnc2c1ccc1c(C)ccnc12 | -17.8% (active)
CC1=C(SCC(=O)OCCCCCC(C)C)C(=O)c2ccccc2C1=O | 65.5%
CCOC(=O)Nc1ccc(-c2ccc3c(c2)NC(=O)/C3=C\c2ccc[nH]2)cc1 | -8.48% (active)
COc1ccc(C2CC(c3cccc(Nc4ccncc4)c3)=NN2c2ccccc2)cc1 (configuration not stated) | 15.7%
